Data from PubChem BioAssay (NCATS).
Several values for one entry are separate records, joined by “and”; a condition that tells them apart may be missing. Equal values may be shown once. Unmarked numbers belong to inactive results. Records with an inconclusive call do not appear. Activity calls are given as the source filed them. Unless noted, the call rests on the fitted dose curve; in most records, active means well fitted curve in the direction sought with a large enough effect; inconclusive means small, poorly fitted or top-dose-only effect, or another doubt; inactive means no such curve, though single readings can be large; an effect the other way counts as inactive or inconclusive.

How the values were obtained:
[1] = NFAT Signaling Pathway (AID 444; active means well fitted curve in either direction with a large enough effect, not every such curve was filed as active;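 further: carbachol stimulus at about its EC50 of 1 µM final; on the % scale 0 is the no-effect control and ±100 the full control effect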); conditions: Jurkat NFAT-bla M1, carbachol, beta-lactamase ratio, 5 h; at 7.69 µM (top of the series) unless noted
Outline: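 Read-out: CCF4 FRET ratio (460 nm/530 nm) after 1 h RT dye loading, used for %activity and AC50 from titration series. Cells: Jurkat NFAT-β-lactamase/M1 line, treated with compound plus 1 uM carbachol for 5 h, 37 °C.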

[2] = molecular target: Guanine nucleotide-binding protein G(i) subunit alpha-1 (Homo sapiens) (UniProt P63096); assay: qHTS Assay for Inhibitors of RGS12 GoLoco Motif Activity (Green Fluorophore) (AID 879);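 further: 0% = labeled peptide with Gαi1 and full inhibition = labeled peptide alone without protein; negative values mean loss of peptide binding seen as reduced polarization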
Outline: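 Fluorescence polarization assay: 50 nM Gαi1 with 10 nM FITC-labeled RGS12 GoLoco peptide in 10 mM Tris pH 7.5, 150 mM NaCl, 0.1 mM GDP, 0.05% NP40, 10 min at room temperature with compound.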

[3] = molecular target: Alpha-galactosidase A (Homo sapiens) (UniProt P06280); assay: Counterscreen for Glucocerebrosidase Inhibitors: qHTS Assay for Human alpha-Galactosidase at pH 4.5 (AID 992); further: 0% is about no effect
Outline: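 Human enzyme (2 nM) with 80 uM 4-methylumbelliferyl alpha-D-galactopyranoside in 50 mM citric acid, 0.005% Tween-20, pH 4.5, 20 min at room temperature. Compounds 0.7 nM–77 uM; fluorescence Ex 365/Em 440 after pH 10 stop; AC50 from Hill fits.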

[4] = molecular target: alpha-glucosidase (Oryza sativa, rice) (UniProt Q653V4); assay: Counterscreen for Glucocerebrosidase Inhibitors: qHTS Assay for Rice alpha-Glucosidase at pH 5.0 (AID 997);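 further: 0% = full activity with enzyme and -100% = basal without enzyme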
Outline: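 Rice alpha-glucosidase (4 nM final) with 400 uM 4-methylumbelliferyl-alpha-D-glucopyranoside in citrate buffer pH 5.0, 20 min at room temperature, stopped at pH 10; fluorescence 365/440 nm, compounds 0.7 nM–77 uM, AC50 from Hill fits.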

[5] = molecular target: Alpha-galactosidase (Coffea arabica) (UniProt Q42656); assay: Counterscreen for Glucocerebrosidase Inhibitors: qHTS Assay for Coffee Bean alpha-Galactosidase at pH 5.9 (AID 998);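 further: plate controls were uninhibited enzyme for no effect and no-enzyme basal signal for full effect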
Outline: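 Compounds were titrated from 0.7 nM to 77 uM against green coffee bean alpha-galactosidase (2 nM) using 80 uM fluorogenic 4-methylumbelliferyl substrate. After 20 min at room temperature, reactions were stopped at pH 10 and read by fluorescence.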

Chain of Guanine nucleotide-binding protein G(i) subunit alpha-1 (Homo sapiens) (P63096 whole entry, looked up): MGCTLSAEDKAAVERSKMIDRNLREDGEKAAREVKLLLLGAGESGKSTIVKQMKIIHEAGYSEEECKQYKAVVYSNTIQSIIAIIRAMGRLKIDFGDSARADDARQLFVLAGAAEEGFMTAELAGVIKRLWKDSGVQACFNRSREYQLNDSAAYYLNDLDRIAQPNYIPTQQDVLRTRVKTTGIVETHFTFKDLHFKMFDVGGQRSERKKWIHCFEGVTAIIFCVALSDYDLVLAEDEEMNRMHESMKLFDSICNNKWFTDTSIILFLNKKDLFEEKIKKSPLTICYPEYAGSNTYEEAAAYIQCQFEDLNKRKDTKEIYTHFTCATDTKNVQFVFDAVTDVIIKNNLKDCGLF
Chain of Alpha-galactosidase A (Homo sapiens) (P06280 whole entry, looked up): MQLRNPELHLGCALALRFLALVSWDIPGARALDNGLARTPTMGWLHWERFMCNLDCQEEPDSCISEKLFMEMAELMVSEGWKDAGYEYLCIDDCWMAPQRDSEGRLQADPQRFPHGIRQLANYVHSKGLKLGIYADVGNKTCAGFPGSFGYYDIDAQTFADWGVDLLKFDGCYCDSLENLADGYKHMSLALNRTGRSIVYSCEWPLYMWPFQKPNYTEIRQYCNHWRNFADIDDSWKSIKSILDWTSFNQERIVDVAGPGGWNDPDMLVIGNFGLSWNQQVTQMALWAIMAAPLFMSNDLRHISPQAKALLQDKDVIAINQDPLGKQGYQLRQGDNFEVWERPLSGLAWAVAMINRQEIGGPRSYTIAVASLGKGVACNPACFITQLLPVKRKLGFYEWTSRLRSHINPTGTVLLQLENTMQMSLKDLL
Chain of Alpha-galactosidase (Coffea arabica) (Q42656 whole entry, looked up): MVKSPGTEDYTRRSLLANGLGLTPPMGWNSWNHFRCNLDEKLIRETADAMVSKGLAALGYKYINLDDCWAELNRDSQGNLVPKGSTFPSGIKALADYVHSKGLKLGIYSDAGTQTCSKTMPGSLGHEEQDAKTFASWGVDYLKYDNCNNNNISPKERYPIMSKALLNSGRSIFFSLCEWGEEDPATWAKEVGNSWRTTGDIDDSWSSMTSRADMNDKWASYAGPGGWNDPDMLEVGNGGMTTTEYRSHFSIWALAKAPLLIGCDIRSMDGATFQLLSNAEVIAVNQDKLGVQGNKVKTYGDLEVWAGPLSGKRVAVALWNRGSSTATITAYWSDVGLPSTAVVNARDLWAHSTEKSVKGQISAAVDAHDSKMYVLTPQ

SMILES | activity change, negative = inhibition [1] | outcome [2] | outcome [3] | outcome [4] | outcome [5]
COc1cc(C[C@H](C)N)c(OC)cc1I | -22.6% [at 38 µM] and -16.3% [at 38 µM] | inactive | inactive | inactive | inactive
CCn1cnc2c(Nc3cccc(Cl)c3)nc(N[C@@H]3CCCC[C@H]3N)nc21 | -119% [at 38 µM] (active) | inactive | inactive | inactive | inactive
Oc1ccc2c3c1O[C@@H]1c4[nH]c5c(c4C[C@@]4(O)[C@@H](C2)N(CC2CC2)CC[C@]314)C[C@]1(O)[C@@H]2Cc3ccc(O)c4c3[C@@]1(CCN2CC1CC1)[C@H]5O4 | -8.04% [at 38 µM] | inactive | inactive | inactive | inactive
CC(=O)OCC1=C(C(=O)[O-])N2C(=O)[C@@H](NC(=O)CCC[C@@H](N)C(=O)[O-])[C@@H]2SC1.[Zn+2] | 1.01% [at 38 µM] | inactive | inactive | inactive | inactive
CCN(CC)c1ncnc2c1ncn2[C@@H]1O[C@@H](COP(=O)(O)OP(=O)(O)C(Br)(Br)P(=O)(O)O)[C@H](O)[C@@H]1O | 8.54% [at 38 µM] | inactive | inactive | inactive | inactive
COc1ccc2c(c1)[C@]13CCCC[C@@H]1[C@H](C2)NCC3 | 4.42% [at 38 µM] | inactive | inactive | inactive | inactive
Nc1ncnc2c1ncn2[C@@H]1O[C@@H](COP(=O)(O)CP(=O)(O)OP(=O)(O)O)[C@H](O)[C@@H]1O | 3.86% [at 38 µM] | inactive | inactive | inactive | inactive
C[N+]1(C)C2CC(OC(=O)C(CO)c3ccccc3)CC1[C@@H]1O[C@H]21 (some centres not stated) | -56.8% [at 38 µM] (active) | inactive | inactive | inactive | inactive
C=CCN1CC[C@]23c4c5ccc(O)c4O[C@@H]2/C(=N/NC(=O)c2ccccc2)CC[C@@]3(O)[C@H]1C5 | -2.19% [at 38 µM] | inactive | inactive | inactive | inactive
COc1cc([C@@H](O)CN)ccc1O | 6.77% [at 38 µM] | inactive | inactive | inactive | inactive
COc1ccc2c3c1O[C@@H]1C(=O)CC[C@@]4(O)[C@@H](C2)N(CC2CC2)CC[C@]314 | – | inactive | inactive | inactive | inactive
C[C@]12CC[C@H](O)CC1=CC[C@@H]1[C@H]2CC[C@]2(C)C(=O)CC[C@H]12 | – | inactive | inactive | inactive | inactive
O=C(O)[C@H]1[C@H](C(=O)O)[C@H]2CC[C@@H]1O2 | -8.52% [at 38 µM] | inactive | inactive | inactive | inactive
CC(C)N[C@@H](C)Cc1ccc(I)cc1 | -29.8% [at 38 µM] | inactive | inactive | inactive | inactive
C[C@@]12CC[C@H]3[C@@H](CCC4=C(O)C(=O)CC[C@]43C)[C@H]1CCC2=O | -1.14% [at 38 µM] | inactive | inactive | inactive | inactive
NC[C@H](O)c1cc(O)c(O)cc1F | 4.54% [at 38 µM] | inactive | inactive | inactive | inactive
O=C(Nc1cc[c]([Sb](=[O])([OH])[OH])cc1)c1ccccc1 | 23.1% | – | – | – | –
COC(=O)[C@H](N)CCCN=C(N)N[N+](=O)[O-] | 13% [at 38 µM] | inactive | inactive | inactive | inactive

SMILES | activity change, negative = inhibition [1] | outcome [2] | outcome [3] | outcome [4] | outcome [5]
N[C@H](Cc1ccc(N(CCCl)CCCl)cc1)C(=O)O | -21.6% [at 38 µM] | inactive | inactive | inactive | inactive
COc1ccc2c(c1O)-c1cccc3c1[C@H](C2)N(C)CC3 | -9.88% [at 38 µM] | inactive | inactive | inactive | inactive
N[C@H](Cn1cc(I)c(=O)[nH]c1=O)C(=O)O | -6.62% [at 38 µM] | – | – | – | –
CCNC(=O)[C@@H]1O[C@@H](n2cnc3c(N)ncnc32)[C@@H](O)[C@H]1O | -9.11% [at 38 µM] | inactive | inactive | inactive | inactive
C[N+]1(C)CCc2cc3c(cc2[C@@H]1[C@@H]1OC(=O)c2c1ccc1c2OCO1)OCO3 | – | inactive | inactive | inactive | inactive
N[C@H](Cn1ccc(=O)[nH]c1=O)C(=O)O | -2.89% [at 38 µM] | inactive | inactive | inactive | inactive
CO[C@@H]1CC=C2CCN3CCC4=C(CC(=O)OC4)[C@]23C1 | -0.774% [at 38 µM] | inactive | inactive | inactive | inactive
CC(=O)[C@@H]1CC[C@H]2[C@H]3CC[C@H]4C[C@@H](O)CC[C@]4(C)[C@@H]3CC[C@]12C | – | inactive | inactive | inactive | inactive
C[C@@]12CC[C@H]3[C@@H](CC=C4C[C@H](OS(=O)(=O)O)CC[C@]43C)[C@H]1CCC2=O | -0.252% [at 38 µM] | inactive | inactive | inactive | inactive
CN1C[C@@H](CS(=O)(=O)N(C)C)C[C@H]2c3cccc4c3c(cn4C)C[C@@H]21 | 4.13% [at 38 µM] | – | inactive | inactive | inactive
CCCN1CC[C@@H]2c3cc(O)ccc3CC[C@H]21 | -28.7% [at 38 µM] | inactive | inactive | inactive | inactive
NC(=O)CN1C[C@@H](O)CC1=O | 17.8% [at 38 µM] | inactive | inactive | inactive | inactive
N[C@H](Cn1oc(=O)[nH]c1=O)C(=O)O | -2.78% [at 38 µM] | – | – | – | –
C[Se]C[C@@H](N)C(=O)O | 5.06% [at 38 µM] | inactive | inactive | inactive | inactive
C[C@@]12CC[C@H]3[C@@H](CC[C@@H]4C[C@H](O)CC[C@]43C)[C@H]1CC[C@H]2O | 6.96% [at 38 µM] | inactive | inactive | inactive | inactive
CC(C)C[C@H](NP(=O)(O)O[C@@H]1O[C@@H](C)[C@@H](O)[C@@H](O)[C@H]1O)C(=O)N[C@@H](Cc1c[nH]c2ccccc12)C(=O)O | 9.26% [at 38 µM] | inactive | inactive | inactive | inactive
N[C@H](CCl)C(=O)O | – | inactive | inactive | inactive | inactive
